In the supplement of paper PMC10849652:
Of roughly 7,900 targets only a part is listed; those with a hit were picked by preference. About 0.6% of all pairs of compound and target were hits. A number with no mark means an inactive call.

Assays:
Assay in all cases: log2 fold change, soluble protein after heating vs DMSO (PISA); higher = thermal stabilisation; K562 cells, 10 uM, 30 min; active = over 0.2 and 3.5 SD of the protein, either way, in both replicates (recomputed)
[1] = compound: CC1=C(C=C(C=C1)NC(=O)C2=CC(=CC=C2)C(C)(C)C#N)NC3=CC4=C(C=C3)N=CN(C4=O)C
In short: (§1)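 Values are thermal stability changes relative to control samples and are taken from duplicates. They are stated as log2 fold changes. Before quantification by TMTpro 16plex LC-MS/MS with equalised channel sums, K562 cells at 2×10^6 cells/mL were treated with 10 μM compound for 30 min, heated in aliquots for 3 min across 48°C-58°C, pooled, extracted in PBS with 0.5% NP-40 at 4°C, and centrifuged at 21,000xg for 90 min to give the soluble supernatant.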

[2] = compound: CC1=C(C=C(C=C1)NC(=O)C2=CC(=CC=C2)N(C)C)NC(=O)C3=CC=C(C=C3)O
In short: as §1

[3] = compound: CC1=CC=C(C=C1)SC2=C3C=C(SC3=CN=C2)C(=O)N
In short: as §1

[4] = compound: CC1=NC(=CC=C1)C2=C(N=C(N2)C(C)(C)C)C3=CC4=NC=CN=C4C=C3
In short: as §1

[5] = compound: CCCCN(Cc1ccc(C(=O)NO)cc1)C(=O)Nc1ccccc1 [Nexturastat A]
In short: as §1

[6] = compound: CCCS(=O)(=O)Nc1ccc(F)c(C(=O)c2c[nH]c3ncc(-c4ccc(Cl)cc4)cc23)c1F [vemurafenib]
In short: as §1

[7] = compound: CCCS(=O)(=O)Nc1ccc(F)c(C(=O)c2c[nH]c3ncc(Cl)cc23)c1F
In short: as §1

[8] = compound: CCCc1cc(C)[nH]c(=O)c1CNC(=O)c1cc(-c2ccnc(N3CCN(C)CC3)c2)cc2c1cnn2C(C)C
In short: as §1

[9] = compound: CCN(CC)Cc1ccc2cc(COC(=O)Nc3ccc(C(=O)NO)cc3)ccc2c1 [givinostat]
In short: as §1

[10] = compound: CCN(CCCOc1ccc2c(Nc3cc(CC(=O)Nc4cccc(F)c4)[nH]n3)ncnc2c1)CCOP(=O)(O)O [barasertib]
In short: as §1

[11] = compound: CC[C@@H]1C(=O)N(C)c2cnc(Nc3ccc(C(=O)NC4CCN(C)CC4)cc3OC)nc2N1C1CCCC1
In short: as §1

[12] = compound: CC[C@@H]1C(=O)N(C)c2cnc(Nc3ccc(C(=O)N[C@H]4CC[C@H](N5CCN(CC6CC6)CC5)CC4)cc3OC)nc2N1C(C)C [volasertib]
In short: as §1

[13] = compound: CC[C@H](C)N1C=C(C2=C(C=C(C=C21)C3=CN=C(C=C3)N4CCNCC4)C(=O)NCC5=C(C=C(NC5=O)C)C)C
In short: as §1

[14] = compound: CC[C@H](C)[C@@H](C(=O)N[C@@H]([C@@H](C)O)C(=O)N[C@@H](CC(C)C)C(=O)[C@]1(CO1)C)NC(=O)[C@H]([C@@H](C)CC)N(C)C(=O)C [epoxomicin]
In short: as §1

[15] = compound: CCn1c(C(=O)N(C2CC2)C2CC2)cc2c3c(ncn3C)c(Nc3cc(C)n(C)n3)nc21
In short: as §1

[16] = compound: CCn1cc(-c2ccnc3[nH]c(-c4cccc(CN(C)C)c4)cc23)c(-c2ccc(NC(=O)N(C)C)cc2)n1
In short: as §1

[17] = compound: CN(C)CC(=O)Nc1ccc2[nH]c(=O)c3ccccc3c2c1
In short: as §1

[18] = compound: CN(CCOC1=CC=C(C=C1)C[C@H]2C(=O)NC(=O)S2)C3=CC=CC=N3 (racemic) [rosiglitazone]
In short: as §1

[19] = compound: CN1C2=C(C3=C1C(=O)N(N=C3)CC4=CC(=CC=C4)N)SC(=C2)S(=O)C
In short: as §1

[20] = compound: CN1CCC(CNc2ccc3ncc(-c4cccc(OC(F)(F)F)c4)n3n2)CC1
In short: as §1

Chain of UniProt O14730 (O14730 whole entry, looked up): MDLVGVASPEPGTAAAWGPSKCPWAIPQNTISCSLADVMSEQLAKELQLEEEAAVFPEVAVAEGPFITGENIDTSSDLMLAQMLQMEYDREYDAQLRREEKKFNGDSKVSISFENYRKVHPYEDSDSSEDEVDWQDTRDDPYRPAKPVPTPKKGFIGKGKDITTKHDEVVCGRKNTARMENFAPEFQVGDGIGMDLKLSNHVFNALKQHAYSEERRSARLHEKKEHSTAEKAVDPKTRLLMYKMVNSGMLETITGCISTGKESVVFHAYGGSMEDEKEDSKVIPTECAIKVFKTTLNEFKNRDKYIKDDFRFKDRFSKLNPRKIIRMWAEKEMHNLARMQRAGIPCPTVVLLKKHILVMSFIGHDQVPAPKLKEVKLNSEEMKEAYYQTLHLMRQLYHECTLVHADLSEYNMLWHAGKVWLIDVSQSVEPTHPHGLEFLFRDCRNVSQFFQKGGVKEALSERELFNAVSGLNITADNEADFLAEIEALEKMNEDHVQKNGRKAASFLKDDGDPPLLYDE
Chain of UniProt Q8N5L8 (Q8N5L8 whole entry, looked up): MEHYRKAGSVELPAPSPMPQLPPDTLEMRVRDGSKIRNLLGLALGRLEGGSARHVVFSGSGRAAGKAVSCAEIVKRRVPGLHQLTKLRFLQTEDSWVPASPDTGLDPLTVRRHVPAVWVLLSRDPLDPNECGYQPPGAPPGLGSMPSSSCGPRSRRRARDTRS
Chain of UniProt Q15418 (Q15418 whole entry, looked up): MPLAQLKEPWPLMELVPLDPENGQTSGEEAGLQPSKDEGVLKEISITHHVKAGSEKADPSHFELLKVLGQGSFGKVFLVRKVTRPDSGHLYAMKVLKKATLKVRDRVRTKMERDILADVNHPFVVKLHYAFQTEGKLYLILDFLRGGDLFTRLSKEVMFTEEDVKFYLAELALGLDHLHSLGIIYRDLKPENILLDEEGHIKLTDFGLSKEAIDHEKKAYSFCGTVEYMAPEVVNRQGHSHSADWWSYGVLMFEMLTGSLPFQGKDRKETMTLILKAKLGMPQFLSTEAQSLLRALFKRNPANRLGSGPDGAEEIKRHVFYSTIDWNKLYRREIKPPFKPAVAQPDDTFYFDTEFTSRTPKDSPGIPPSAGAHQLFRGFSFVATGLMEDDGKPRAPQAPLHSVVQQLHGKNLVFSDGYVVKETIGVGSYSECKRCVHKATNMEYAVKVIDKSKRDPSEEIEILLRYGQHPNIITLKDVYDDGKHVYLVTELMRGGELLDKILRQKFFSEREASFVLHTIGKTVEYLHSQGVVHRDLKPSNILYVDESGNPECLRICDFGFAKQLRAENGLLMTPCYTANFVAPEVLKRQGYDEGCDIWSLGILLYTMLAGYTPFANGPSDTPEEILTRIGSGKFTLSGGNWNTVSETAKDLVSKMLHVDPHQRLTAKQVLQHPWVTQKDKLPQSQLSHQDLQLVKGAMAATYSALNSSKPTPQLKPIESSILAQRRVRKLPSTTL
Chain of UniProt O14796 (O14796 whole entry, looked up): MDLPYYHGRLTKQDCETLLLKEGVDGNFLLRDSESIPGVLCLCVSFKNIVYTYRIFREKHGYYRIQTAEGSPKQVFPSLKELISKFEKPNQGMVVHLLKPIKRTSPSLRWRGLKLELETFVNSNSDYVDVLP
Chain of UniProt O43665 (O43665 whole entry, looked up): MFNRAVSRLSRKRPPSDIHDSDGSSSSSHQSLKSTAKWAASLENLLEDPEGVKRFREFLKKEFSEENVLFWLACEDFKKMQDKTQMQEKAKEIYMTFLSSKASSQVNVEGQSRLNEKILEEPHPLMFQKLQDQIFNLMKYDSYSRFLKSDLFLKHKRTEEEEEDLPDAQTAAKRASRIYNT
Chain of UniProt P46063 (P46063 whole entry, looked up): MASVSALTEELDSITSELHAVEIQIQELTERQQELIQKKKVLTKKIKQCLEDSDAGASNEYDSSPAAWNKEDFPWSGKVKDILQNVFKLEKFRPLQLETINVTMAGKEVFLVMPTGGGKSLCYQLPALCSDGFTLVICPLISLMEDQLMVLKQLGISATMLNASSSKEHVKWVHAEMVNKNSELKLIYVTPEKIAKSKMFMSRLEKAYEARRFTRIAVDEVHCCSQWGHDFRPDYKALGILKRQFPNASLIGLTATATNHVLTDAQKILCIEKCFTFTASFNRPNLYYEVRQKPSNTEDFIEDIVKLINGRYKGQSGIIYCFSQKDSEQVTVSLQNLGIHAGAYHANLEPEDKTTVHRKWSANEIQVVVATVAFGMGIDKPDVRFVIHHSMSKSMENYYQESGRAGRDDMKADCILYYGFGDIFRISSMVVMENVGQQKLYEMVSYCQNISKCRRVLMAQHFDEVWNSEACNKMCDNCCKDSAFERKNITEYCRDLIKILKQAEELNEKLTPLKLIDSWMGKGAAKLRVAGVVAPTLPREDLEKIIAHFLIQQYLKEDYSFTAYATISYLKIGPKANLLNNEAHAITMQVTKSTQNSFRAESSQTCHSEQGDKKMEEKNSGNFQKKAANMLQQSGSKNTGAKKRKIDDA
Chain of UniProt Q86UA6 (Q86UA6 whole entry, looked up): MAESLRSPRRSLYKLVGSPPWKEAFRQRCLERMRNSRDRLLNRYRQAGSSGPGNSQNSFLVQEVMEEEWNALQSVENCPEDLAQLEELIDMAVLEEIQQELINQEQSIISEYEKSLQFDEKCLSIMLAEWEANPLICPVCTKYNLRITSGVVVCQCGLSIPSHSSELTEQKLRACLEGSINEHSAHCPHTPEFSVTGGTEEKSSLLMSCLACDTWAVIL

Row | Target | log2 fold change [1] | log2 fold change [2] | log2 fold change [3] | log2 fold change [4] | log2 fold change [5] | log2 fold change [6] | log2 fold change [7] | log2 fold change [8] | log2 fold change [9] | log2 fold change [10] | log2 fold change [11] | log2 fold change [12] | log2 fold change [13] | log2 fold change [14] | log2 fold change [15] | log2 fold change [16] | log2 fold change [17] | log2 fold change [18] | log2 fold change [19] | log2 fold change [20]
1 | RPS6KA1 isoform 2 (UniProt Q15418) | -0.016 | -0.187 | 0.033 | 0.078 | 0.004 | 0.016 | 0.046 | 0.071 | -0.141 | 0.029 | -0.223 | -0.212 | 0.053 | 0.071 | 0.127 | -0.146 | 0.026 | 0.044 | -0.032 | -0.438 (active)
2 | RPP25L (UniProt Q8N5L8) | -0.028 | -0.015 | 0.036 | 0.02 | -0.01 | -0.034 | -0.035 | -0.048 | -0.073 | -0.025 | 0.144 | 0.115 | -0.042 | -0.04 | -0.052 | 0.059 | -0.074 | -0.093 | 0.061 | 0.058
3 | RIOK3 (UniProt O14730) | 0.026 | 0.021 | 0.009 | 0.014 | -0.094 | -0.012 | -0.012 | 0.011 | -0.003 | -0.003 | 0.084 | 0.04 | -0.01 | 0.072 | 0.001 | -0.053 | -0.011 | 0.024 | -0.023 | -0.041
4 | RGS10 (UniProt O43665) | -0.012 | -0.02 | -0.02 | -0.041 | -0.012 | 0.048 | 0.034 | 0.02 | 0.026 | 0.016 | -0.097 | -0.205 (active) | -0.043 | 0.101 | -0.025 | 0.011 | 0.078 | 0.011 | -0.111 | -0.016
5 | SART3, A0A499FI31 | 0.015 | -0.05 | -0.014 | 0.04 | -0.043 | 0.023 | 0.072 | -0.013 | 0.012 | 0.022 | -0.235 | -0.557 (active) | 0.061 | 0.065 | -0.008 | -0.017 | 0.017 | 0.038 | -0.056 | -0.211
6 | RECQL (UniProt P46063) | 0.028 | -0.012 | 0.011 | 0.039 | -0.002 | -0.009 | 0.063 | -0.007 | 0.038 | -0.002 | -0.032 | -0.014 | 0.002 | 0 | 0.009 | -0.021 | 0.016 | 0.032 | -0.076 | 0.058
7 | RPAIN isoform 8 (UniProt Q86UA6) | 0.009 | 0.038 | -0.098 | 0.136 | -0.017 | -0.062 | 0.042 | – | – | 0.029 | – | -0.718 (active) | – | -0.118 | – | – | -0.076 | -0.021 | -0.044 | –
8 | SH2D1B (UniProt O14796) | -0.781 | 0.013 | -0.01 | -0.011 | 0.143 | 0.048 | -0.135 | -0.146 | -0.028 | – | -0.068 | -0.029 | 0.095 | 0.168 | 0.092 | -0.068 | -0.025 | – | 0.235 | -0.174
